# According to PubChem BioAssay:
# The source made the active and inactive calls.
# Assays:
# [1] = system: Plasmodium falciparum Sir2 (PF13_0152, Sir2A); test: pfSir2 binders on small-molecule microarrays, primary screen, biochemical, small-molecule microarray, 635 nm fluorescence (AID 1098); settings: small-molecule microarray binding, fluorescence 635 nm; higher = more signal;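 also: score merges spot fluorescence intensity with its signal-to-noise ratio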
# [2] = small-molecule microarray binders of probe aDKK1, primary screen, biochemical, biotinylated probe, 635/667 nm fluorescence (AID 1099); settings: higher = more signal;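 also: score merges 667nm spot fluorescence with signal to noise across triplicate slides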
# [3] = small-molecule microarray binders of probe aCHRDL2, primary screen, biochemical, biotinylated probe, 635/667 nm fluorescence (AID 1100); settings: higher = more signal
# [4] = splicing luciferase reporter signal modulators, primary screen, spliceosome inhibition project, cell-based, HEK293, splice +/- reporter (AID 1101); settings: luminescence, 24 h, higher = more signal, called active from +8 up or from −8 down;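 also: HEK293 cells carrying a splicing-competent luciferase reporter gene; test concentration not given here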
# [5] = molecular target: Fibroblast growth factor 10 (Homo sapiens) (UniProt O15520); test: FGF10 binders on small-molecule microarrays, primary screen, biochemical, small-molecule microarray, 635 nm fluorescence (AID 1102); settings: FGF10 binding, fluorescence 635 nm, higher = more signal
# [6] = system: glycogen synthase kinase-3 (GSK3A per assay name; protocol says GSK3B); test: GSK3 binders on small-molecule microarrays, primary screen, biochemical, small-molecule microarray, 635 nm fluorescence, GSK3A (AID 1103); settings: small-molecule microarray binding, fluorescence 635 nm; higher = more signal; also: the record names both GSK3A and GSK3B
# [7] = molecular target: Epidermal growth factor receptor (Homo sapiens) (UniProt P00533); test: EGFR binders on small-molecule microarrays, primary screen, biochemical, small-molecule microarray, 635 nm fluorescence (AID 1104); settings: EGFR binding, higher = more signal;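 also: score merges 667 nm emission intensity with spot signal to noise over triplicate slides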
# [8] = molecular target: Follistatin-related protein 3 (Homo sapiens) (UniProt O95633); test: FSTL3 binders on small-molecule microarrays, primary screen, biochemical, small-molecule microarray, 635 nm fluorescence (AID 1105); settings: FSTL3 binding, higher = more signal;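 also: score merges emission near 667 nm and signal to noise per printed spot across three slides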
# [9] = molecular target: Dickkopf-related protein 1 (Homo sapiens) (UniProt O94907); test: DKK1 binders on small-molecule microarrays, primary screen, biochemical, small-molecule microarray, 635 nm fluorescence scan (AID 1106); settings: DKK1 binding, higher = more signal;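 also: score merges emission near 667 nm with signal to noise over three replicate slides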
# [10] = system: Inhibin beta A chain (activin A); test: INHBA (activin A) binders on microarrays, primary screen, biochemical, small-molecule microarray, 635 nm fluorescence scan (AID 1107); settings: small-molecule microarray binding, higher = more signal;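 also: mouse activin A protein probed at 4.33 µg/mL on printed slides; score merges bound-protein fluorescence near 667 nm with spot signal-to-noise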
# [11] = system: Human papillomavirus type 1a protein E7 (residues 44-93); test: HPV1a E7 fragment binders on microarrays, primary screen, biochemical, small-molecule microarray, residues 44-93, 635 nm fluorescence (AID 1108); settings: small-molecule microarray binding, fluorescence 635 nm; higher = more signal;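 also: E7 fragment applied at 1 µg/mL in TBST for 1 h at 4 C; score combines spot fluorescence with its signal to noise ratio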
# [12] = modulators of HCV replicon luciferase signal, primary screen, HCV replication inhibitor project, Huh7 cells, luciferase reporter (AID 1109); settings: 48 h, higher = more signal;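 also: huh7 hepatoma cells harbouring a luciferase neomycin HCV replicon reporter; luciferase luminescence as measure of HCV replicon replication; test concentration not given here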
# [13] = molecular target: Left-right determination factor 2 (Homo sapiens) (UniProt O00292); test: LEFTY2 binders on small-molecule microarrays, primary screen, biochemical, small-molecule microarray, 635 nm fluorescence scan (AID 1110); settings: LEFTY2 binding, higher = more signal
# [14] = molecular target: Calmodulin-1 (Homo sapiens) (UniProt P0DP23); test: CALM1 binders on microarrays, EGTA buffer, profiling panel, biochemical, small-molecule microarray, Cy5-labelled CALM1 (AID 1111); settings: Cy5-CALM1 binding fluorescence, higher = more signal;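 also: labelled calmodulin applied in Tris saline Tween buffer holding calcium plus EGTA and DTT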
# [15] = molecular target: Calmodulin-1 (Homo sapiens) (UniProt P0DP23); test: calcium-bound CALM1 binders on microarrays, profiling panel, artefact control for SMM control-protein annotation, biochemical, small-molecule microarray, Cy5-labelled CALM1, plus calcium (AID 1112); settings: Cy5-CALM1 binding fluorescence, higher = more signal;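 also: score merges spot fluorescence with signal to noise from triplicate slides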
# [16] = small-molecule microarray binders of probe aWnt5a, primary screen, biochemical, biotinylated probe, 635/667 nm fluorescence (AID 1113); settings: higher = more signal;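 also: score merges 667 nm fluorescence intensity with signal-to-noise per printed feature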
# [17] = small-molecule microarray binders of probe aShh, primary screen, biochemical, biotinylated probe, 635/667 nm fluorescence (AID 1114); settings: higher = more signal;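 also: probe is biotin-labelled aShh protein from a stem cell growth factor screen; measures binding of labelled protein to compounds printed on the slide; score merges feature fluorescence at 667 nm with signal-to-noise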
# [18] = small-molecule microarray binders of probe aNog, primary screen, biochemical, biotinylated probe, 635/667 nm fluorescence (AID 1115); settings: higher = more signal;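 also: probe is biotinylated aNog protein used at 0.15 µg/mL for 1 h at 4 C; z-score combines 667 nm fluorescence of each spot with its signal to noise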
# [19] = molecular target: Torsin-1A-interacting protein 1 (Homo sapiens) (UniProt Q5JTV8); test: LAP1 binders from COS7 cell lysate, primary screen, small-molecule microarray, 635/667 nm fluorescence (AID 1116); settings: COS7-hLAP1 lysate binding, 635 nm fluorescence, higher = more signal
# [20] = molecular target: Alpha-bungarotoxin (Bungarus multicinctus) (UniProt P60615); test: alpha-bungarotoxin binders on microarray, profiling panel, artefact control for SMM control protein annotation, biochemical, small-molecule microarray, Alexa647 label, 635/667 nm fluorescence (AID 1117); settings: alpha-BTX-A647 binding fluorescence, higher = more signal
# Alpha-bungarotoxin (Bungarus multicinctus), sequence (P60615 whole entry, looked up): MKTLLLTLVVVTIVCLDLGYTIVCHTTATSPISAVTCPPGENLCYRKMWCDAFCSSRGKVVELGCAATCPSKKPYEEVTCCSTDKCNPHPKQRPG
# Follistatin-related protein 3 (Homo sapiens), sequence (O95633 whole entry, looked up): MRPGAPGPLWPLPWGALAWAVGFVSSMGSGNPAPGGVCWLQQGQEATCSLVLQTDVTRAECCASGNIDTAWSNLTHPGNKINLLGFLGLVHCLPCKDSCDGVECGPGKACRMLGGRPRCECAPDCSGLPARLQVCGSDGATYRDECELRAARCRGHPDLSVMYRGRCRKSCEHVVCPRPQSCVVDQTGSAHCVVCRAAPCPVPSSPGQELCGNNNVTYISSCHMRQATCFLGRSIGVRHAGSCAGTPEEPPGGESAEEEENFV
# Epidermal growth factor receptor (Homo sapiens), sequence (P00533 whole entry, looked up): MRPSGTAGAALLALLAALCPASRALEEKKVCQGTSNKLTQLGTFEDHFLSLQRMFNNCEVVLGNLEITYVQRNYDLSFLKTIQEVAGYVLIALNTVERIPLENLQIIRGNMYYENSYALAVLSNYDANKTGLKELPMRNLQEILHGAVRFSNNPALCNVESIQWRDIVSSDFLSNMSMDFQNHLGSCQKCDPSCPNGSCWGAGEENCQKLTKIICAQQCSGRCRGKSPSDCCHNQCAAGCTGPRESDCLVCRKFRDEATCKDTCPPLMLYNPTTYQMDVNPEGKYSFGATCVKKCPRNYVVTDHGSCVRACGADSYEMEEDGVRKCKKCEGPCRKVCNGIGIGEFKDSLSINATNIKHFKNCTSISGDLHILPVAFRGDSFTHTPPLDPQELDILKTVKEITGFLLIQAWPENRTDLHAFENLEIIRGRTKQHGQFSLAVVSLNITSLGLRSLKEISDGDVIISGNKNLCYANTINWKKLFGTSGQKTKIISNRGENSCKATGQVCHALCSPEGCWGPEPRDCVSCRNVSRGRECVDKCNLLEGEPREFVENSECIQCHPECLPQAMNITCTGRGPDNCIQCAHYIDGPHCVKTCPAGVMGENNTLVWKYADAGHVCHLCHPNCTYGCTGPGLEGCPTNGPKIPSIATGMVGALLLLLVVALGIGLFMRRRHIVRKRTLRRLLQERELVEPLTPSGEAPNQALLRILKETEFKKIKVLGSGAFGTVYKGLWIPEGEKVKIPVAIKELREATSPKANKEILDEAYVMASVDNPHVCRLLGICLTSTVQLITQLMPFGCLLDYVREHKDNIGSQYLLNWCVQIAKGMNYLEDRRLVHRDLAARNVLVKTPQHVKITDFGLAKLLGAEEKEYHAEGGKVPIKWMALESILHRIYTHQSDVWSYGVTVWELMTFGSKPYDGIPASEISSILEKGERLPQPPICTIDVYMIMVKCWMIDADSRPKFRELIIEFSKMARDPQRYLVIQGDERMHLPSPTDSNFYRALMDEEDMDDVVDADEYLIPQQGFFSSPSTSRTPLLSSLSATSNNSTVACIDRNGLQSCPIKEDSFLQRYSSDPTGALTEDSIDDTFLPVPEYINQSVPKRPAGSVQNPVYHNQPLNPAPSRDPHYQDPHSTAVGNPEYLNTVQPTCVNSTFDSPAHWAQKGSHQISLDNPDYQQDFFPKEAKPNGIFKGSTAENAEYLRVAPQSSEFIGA
# Left-right determination factor 2 (Homo sapiens), sequence (O00292 whole entry, looked up): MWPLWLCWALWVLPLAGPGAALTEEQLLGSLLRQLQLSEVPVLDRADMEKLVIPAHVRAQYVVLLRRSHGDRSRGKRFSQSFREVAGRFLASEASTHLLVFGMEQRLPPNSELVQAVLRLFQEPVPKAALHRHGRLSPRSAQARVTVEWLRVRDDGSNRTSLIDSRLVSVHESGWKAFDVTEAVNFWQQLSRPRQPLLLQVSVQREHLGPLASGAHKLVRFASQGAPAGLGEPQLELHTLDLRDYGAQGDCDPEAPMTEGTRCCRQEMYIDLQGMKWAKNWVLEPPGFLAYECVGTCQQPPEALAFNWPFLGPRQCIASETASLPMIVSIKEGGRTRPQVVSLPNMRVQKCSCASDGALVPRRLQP
# Torsin-1A-interacting protein 1 (Homo sapiens), sequence (Q5JTV8 whole entry, looked up): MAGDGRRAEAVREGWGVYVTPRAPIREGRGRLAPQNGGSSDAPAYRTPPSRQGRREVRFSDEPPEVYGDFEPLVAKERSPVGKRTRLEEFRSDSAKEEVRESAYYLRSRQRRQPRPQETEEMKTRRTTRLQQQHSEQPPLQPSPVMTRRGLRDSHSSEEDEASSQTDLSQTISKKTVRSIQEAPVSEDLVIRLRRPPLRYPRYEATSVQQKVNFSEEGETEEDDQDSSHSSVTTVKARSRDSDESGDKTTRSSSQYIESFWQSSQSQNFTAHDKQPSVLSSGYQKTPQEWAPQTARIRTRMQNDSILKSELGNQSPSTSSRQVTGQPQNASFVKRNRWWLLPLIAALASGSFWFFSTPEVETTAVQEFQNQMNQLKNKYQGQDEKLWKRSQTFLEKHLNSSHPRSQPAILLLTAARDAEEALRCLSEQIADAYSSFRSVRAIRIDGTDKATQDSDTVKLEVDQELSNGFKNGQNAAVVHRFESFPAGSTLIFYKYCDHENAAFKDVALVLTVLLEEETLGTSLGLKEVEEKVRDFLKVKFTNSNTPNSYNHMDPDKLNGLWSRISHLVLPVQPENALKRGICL
# Fibroblast growth factor 10 (Homo sapiens), sequence (O15520 whole entry, looked up): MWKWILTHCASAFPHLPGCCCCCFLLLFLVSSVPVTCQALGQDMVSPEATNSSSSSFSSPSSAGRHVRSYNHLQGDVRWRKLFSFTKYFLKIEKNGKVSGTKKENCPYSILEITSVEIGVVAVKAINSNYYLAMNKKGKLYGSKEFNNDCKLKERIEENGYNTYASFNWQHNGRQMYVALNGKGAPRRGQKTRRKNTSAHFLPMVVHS
# Dickkopf-related protein 1 (Homo sapiens), sequence (O94907 whole entry, looked up): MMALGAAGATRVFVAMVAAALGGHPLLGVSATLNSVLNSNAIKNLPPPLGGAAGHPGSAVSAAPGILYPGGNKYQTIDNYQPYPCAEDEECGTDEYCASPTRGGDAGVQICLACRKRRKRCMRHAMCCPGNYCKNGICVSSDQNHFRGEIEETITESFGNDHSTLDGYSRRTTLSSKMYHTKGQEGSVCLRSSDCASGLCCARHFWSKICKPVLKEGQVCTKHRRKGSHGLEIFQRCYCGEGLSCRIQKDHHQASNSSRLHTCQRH
Compound,composite z-score [1],composite z-score [2],composite z-score [3],z-score [4],composite z-score [5],composite z-score [6],composite z-score [7],composite z-score [8],composite z-score [9],composite z-score [10],composite z-score [11],z-score [12],composite z-score [13],composite z-score [14],composite z-score [15],composite z-score [16],composite z-score [17],composite z-score [18],composite z-score [19],composite z-score [20]
NC(=O)NCC#Cc1ccc2c(c1)[C@]1(C(=O)N2)[C@H](c2ccc(OCCO)cc2)N2[C@H](c3ccccc3)[C@H](c3ccccc3)OC(=O)[C@H]2[C@@H]1C(=O)N1CCN(c2ncccn2)CC1,0.664,-0.356,-0.417,-0.115 (inactive),0.621,0.0283,0.231,0.232,0.209,1.29,0.833,-0.488,0.259,0.362,0.492,-0.0977,0.156,0.042,0.655,1.21
CC(C)CCC[C@@H](C)[C@H]1CC[C@@]2(C)C3=C(CC[C@]12C)[C@@]1(C)CC[C@H](OC(=O)C(C)(C)C)C(C)(C)C1CC3 (stereo not given in full),-0.0682,-0.291,-0.636,-2.09 (inactive),0.897,0.465,0.837,0.619,0.683,-0.312,0.506,-0.435,0.502,0.0548,-0.718,-0.0792,-0.134,-0.705,-0.0812,0.448
C#CCOC(=O)N[C@H](C=CCCCC)c1ccccc1,-0.257,0.326,0.942,-0.341 (inactive),0.605,0.35,0.241,-0.484,-0.352,0.983,-0.0543,-0.498,-0.0624,0.44,0.368,-0.0888,0.413,1.52,1.51,-0.194
COCCOC(=O)N1C(=O)[C@@]2(c3cc(C#CCCO)ccc31)[C@H](C(=O)N1CCc3cc(OC)c(OC)cc3C1)[C@H]1C(=O)O[C@H](c3ccccc3)[C@H](c3ccccc3)N1[C@@H]2c1ccc(OCCO)cc1,1.19,0.125,-0.199,-0.575 (inactive),1.37,1.2,0.846,1.4,0.609,0.0945,1.32,-1.32,0.887,0.842,0.224,-0.0731,-0.304,0.299,0.868,0.826
C=C(C(=O)CC[C@H](OC(=O)c1cccnc1)c1ccc(OCCO)cc1)C(C)C,1.56,-0.175,-0.049,1.77 (inactive),1.34,-0.0404,0.0365,0.721,-0.17,0.958,1.33,-3.29,0.242,0.098,-1.01,-0.0704,-0.142,-0.196,1.68,1.11
C[C@@H]1ON(c2ccccc2)[C@H](c2ccccc2)[C@H]1C(=O)N1C(=O)OC[C@H]1Cc1ccccc1,0.342,-0.327,-0.503,-0.34 (inactive),0.423,0.149,0.569,0.697,0.471,0.106,1.06,-0.782,0.567,-0.137,-0.542,0.765,-0.304,-0.282,0.28,0.327
CCCN1C(=O)[C@@]2(Cc3ccccc3)N=C(c3ccc(OCCCO)cc3)O[C@H]2c2ccccc21,1.61,0.0149,0.707,-0.872 (inactive),0.926,1.14,0.234,0.63,-0.234,1.14,1.36,-2.1,0.133,-0.141,-0.489,-0.101,0.195,0.0716,1.48,1.6
CCCCC(CC)C(O)C1C=CC2C(=O)NC(=O)C2N1Nc1ccccn1 (stereo not given),0.768,0.189,0.471,1.08 (inactive),0.327,0.493,-0.035,0.768,0.112,1.33,1.46,-0.201,0.0645,1.07,0.431,0.0919,-0.119,1.19,0.927,1.36
CCOC(=O)C1=CC[C@@H](c2cccc(Br)c2)N(S(=O)(=O)c2ccc(C)cc2)[C@H]1c1ccc([N+](=O)[O-])cc1,1.47,0.448,-0.0145,-0.183 (inactive),1.2,0.356,0.877,1.32,0.82,0.784,1.42,-0.802,0.868,0.855,0.69,0.0433,-0.138,0.822,1.1,1.05
O=C1c2ccccc2[C@](Cc2ccccc2I)(C(=O)NCC(F)(F)F)[C@H](c2ccc(CO)cc2)N1Cc1ccccc1,1.14,0.0143,0.296,-0.507 (inactive),0.269,0.848,-0.0654,0.871,-0.316,0.545,1.42,-0.673,-0.38,1.4,0.464,-0.155,0.0048,0.0139,0.419,0.928
COc1ccc(C(=O)Nc2ccc3c(c2)[C@]2(O[C@@H](CCO)[C@H]([Si](C)(C)c4ccc(OC)cc4)[C@H]2C)C(=O)N3Cc2ccccc2)cc1,0.663,-0.0183,-0.0221,-3.4 (inactive),0.572,0.3,0.349,0.393,0.359,1.11,0.958,-5.23,0.793,0.475,0.57,-0.13,0.0062,-0.295,0.422,0.375
